Here are results for six molecules from PubChem BioAssay (Tox21).

Each structure is given as a SMILES string. Results filed as inconclusive are left out. Values without a mark were called inactive. Calls of active or inactive are those of the source. Calls follow the shape of the dose curve; as a rule, active = well fitted curve in the direction sought with a large enough effect in the repeat runs; inconclusive = weak or mixed curves; inactive = no such curve, though single readings can be large; an effect the other way counts as inactive or inconclusive.

Test [1] can be described thus: qHTS RealTime-Glo MT Cell Viability Assay in HEK293 cells - 16 hour (AID 1224872). Also: nearly all actives have a fitted effect of over 50% in size. Also: potency is read from the fitted curve at half-maximal effect. As to activity change, negative = cytotoxicity: top concentration of the series differs between compounds. Summed up: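 Tox21 10K qHTS, HEK293, 600 cells/well, RealTime-Glo reagent co-dispensed with cells; 5 h preincubation, compound by pintool, 37 C, luminescence at 0–40 h.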
The nature of test [2]: qHTS RealTime-Glo MT Cell Viability Assay in HepG2 cells - 8 hour (AID 1224873). Also: nearly all actives have a fitted effect of over 55% in size. Summed up:
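HepG2 cells mixed with RealTime-Glo MT reagents (NanoLuc plus cell-permeant prosubstrate) were seeded at 600 cells/well, incubated 5 h at 37 C/5% CO2, then pinned with compounds in DMSO; nonlytic luminescence tracked viability during 40 h treatment.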

Test [3] is described as follows: A CellTox Green Cytotoxicity Assay to monitor cytotoxicity in HEK293 cells - 24 hour (AID 1224875). Also: series mostly up to about 77 µM; nearly all actives have a fitted effect of over 45% in size. Summed up: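 Read-out: fluorescence of a cell-impermeant cyanine dye staining DNA of dead cells, proportional to cytotoxicity. HEK293, 600 cells/well with reagent, compound (23 nL DMSO) added after 5 h; reads at 0, 8, 16, 24, 32, 40 h.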
Test [4] in a line: qHTS RealTime-Glo MT Cell Viability Assay in HepG2 cells - 32 hour (AID 1224877). Also: nearly all actives have a fitted effect of over 55% in size. Also: potency is read from the fitted curve at half-maximal effect. The essentials:
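Cells + NanoLuc/prosubstrate dispensed (600 cells/well) → 5 h at 37 C/5% CO2 → compounds in DMSO transferred → 40 h incubation at 37 C, luminescence read at 0, 8, 16, 24, 32, 40 h.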

Test [5] can be described thus: A CellTox Green Cytotoxicity Assay to monitor cytotoxicity in HepG2 cells - 40 hour (AID 1224879). Also: nearly all actives have a fitted effect of over 40% in size. Also: potency is read from the fitted curve at half-maximal effect. Summed up:
(§1)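 HepG2, 600 cells/well premixed w/ CellTox Green; 5 h settle, 37 C/5% CO2; pintool cpd add (DMSO); 37 C, 40 h; fluorescence read at 0, 8, 16, 24, 32, 40 h.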

The nature of test [6]: A CellTox Green Cytotoxicity Assay to monitor cytotoxicity in HepG2 cells - 16 hour (AID 1224876). Also: nearly all actives have a fitted effect of over 45% in size. Also: potency is read from the fitted curve at half-maximal effect. Summed up:
as §1

A short description of test [7]: qHTS RealTime-Glo MT Cell Viability Assay in HEK293 cells - 0 hour (AID 1224880). Also: top concentration of the series differs between compounds; nearly all actives have a fitted effect of over 45% in size. Summed up:
(§2)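 Luminescence readout at each listed time point; HEK293, 600 cells/well, RealTime-Glo MT reagent added with cells; compounds pinned (23 nL in DMSO) after 5 h at 37 C; continuous culture at 37 C.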

Test [8] in a line: A CellTox Green Cytotoxicity Assay to monitor cytotoxicity in HepG2 cells - 24 hour (AID 1224878). Also: nearly all actives have a fitted effect of over 45% in size. Also: potency is read from the fitted curve at half-maximal effect. The essentials: as §1
The nature of test [9]: qHTS RealTime-Glo MT Cell Viability Assay in HEK293 cells - 40 hour (AID 1224874). Also: nearly all actives have a fitted effect of over 50% in size. Also: potency is read from the fitted curve at half-maximal effect. The settings on record: RealTime-Glo luminescence; max response: active compounds read low. The essentials:
as §2
% is scaled to controls: 0 for no effect and ±100 for the full control effect.

Turning to `Clc1ccc2c(c1)CCc1cccnc1C2=C1CCNCC1`, the Potency result in test [1], in test [2] and in test [3] was “inactive” each time. Also, the figures for the Potency in test [4] and in test [5] were 26.8 µM (active) and 23.9 µM (active), respectively.

Consider `CCCCCCCCCCO[C@@H]1O[C@H](CO)[C@@H](O)[C@H](O)[C@H]1O`, for which the Potency entry in test [1], in [2], in test [6], in test [4], in test [5] and in test [7] was “inactive” in each case.

`CCOC(=O)COC(=O)c1cc(Oc2ccc(C(F)(F)F)cc2Cl)ccc1[N+](=O)[O-]`: the Potency result in test [3], in [6], in test [8], in test [5] and in test [7] was “inactive” each time.

Consider `CN(C)c1ccc(/C=C/c2ccc([N+](=O)[O-])cc2)cc1`, for which the figures for the activity change, negative = cytotoxicity in test [1] and in test [7] were -4.94% [at 6.97 µM] and -5.79% [at 6.97 µM], respectively. Moreover, the viability change, negative = cytotoxic in test [2] was -4.05% [at 6.97 µM]. For the same molecule, in [9], the max response is -4.38%. For the same molecule, the cytotoxicity increase in test [6] was 19.5% [at 6.97 µM]; in [5], 16.3% [at 6.97 µM]. In test [4], the activity change, negative = cytotoxic is -4.75% [at 6.97 µM].

With `C=C1C(=C/C=C2\CCC[C@]3(C)[C@@H]([C@H](C)/C=C/[C@@H](O)C4CC4)CC[C@@H]23)C[C@@H](O)C[C@@H]1O`, the Potency is 19 µM (active) in test [1] and 8.49 µM (active) in test [9]. The Potency entry in test [2], in test [3], in [6], in test [4], in test [5] and in test [7] was “inactive” throughout.

Regarding `CCCOC(C(=O)OC1CCN(C)CC1)(c1ccccc1)c1ccccc1`, the Potency entry in test [2], in test [4] and in [7] was “inactive” each time. The figures for the Potency in [6], in [8] and in test [5] were 19 µM (active), 23.9 µM (active) and 23.9 µM (active), respectively.
